{
  "source": "ChEMBL document CHEMBL3988442",
  "about": "“University of Dundee, Small-Polar-MMV Screening Library” (2021)",
  "data": [
    {"target": "AMP-activated protein kinase, AMPK (Homo sapiens) (UniProt P54646+O43741+P54619+Q9UGJ0+Q9Y478+Q13131+Q9UGI9)", "assay": "AMP-dependent Kinase enzyme assay. An in vitro enzyme assay that detects ADP turnover that is directly proportional to AMPK activity. This uses naive AMPK that is activated during the assay with MK-8722", "type": "functional", "parameters": "scale not given: direction of the effect not stated beside the values", "conditions": "30 µM", "units": {"Percent Effect": "%"}, "values": [
      {"smiles": "CCC(c1ccc(F)cc1)S(=O)(=O)CCO", "note": "(stereo not given)", "Percent Effect": 0.117},
      {"smiles": "CC(OCC1CC1)C(=O)Nc1cccc(C(=O)Nc2ccncc2)c1", "note": "(stereo not given)", "Percent Effect": 17.8},
      {"smiles": "CCS(=O)(=O)N1Cc2ccccc2CC1C(=O)OCc1c(C)noc1C", "note": "(stereo not given)", "Percent Effect": -0.838},
      {"smiles": "O=C(Nc1ccc(Br)cc1F)c1ccc(N2CCOCC2)nn1", "Percent Effect": -1.73},
      {"smiles": "CCC(=O)NC(CC)c1ccccc1C", "note": "(stereo not given)", "Percent Effect": 7.08},
      {"smiles": "CCN(CC)S(=O)(=O)c1ccc(NC(=O)C(C)(C)C)cc1", "Percent Effect": 3.46},
      {"smiles": "CN1CCC(Nc2cc(Cl)ccc2OCC(F)(F)F)C1=O", "note": "(stereo not given)", "Percent Effect": -5.49},
      {"smiles": "CC1CN(c2ncnc3c2cnn3C)CCN1c1nccs1", "note": "(stereo not given)", "Percent Effect": 11.2},
      {"smiles": "Cc1ncn(CCNC(=O)Nc2ccc(F)c(Cl)c2)c(=O)c1C", "Percent Effect": 2.03},
      {"smiles": "CN(CCOc1ccc(C#N)cc1)CC1CCS(=O)(=O)C1", "note": "(stereo not given)", "Percent Effect": 7.94},
      {"smiles": "Cc1nn(C)c(Cl)c1C(=O)NCC1(C(N)=O)CCOCC1", "Percent Effect": -1.15},
      {"smiles": "CCCc1nnc(N2CCC(N3CCCCCC3)CC2)o1", "Percent Effect": -2.81},
      {"smiles": "CCCN(Cc1nnnn1C1CC1)CC1COc2ccccc2O1", "note": "(stereo not given)", "Percent Effect": 7.59},
      {"smiles": "CN(C(=O)c1ccc2c(c1)nc(N1CC[C@H](O)C1)n2C)C1CCSCC1", "Percent Effect": 9.79},
      {"smiles": "CN(Cc1nc(C2CC2)no1)C1CCS(=O)(=O)C1", "note": "(stereo not given)", "Percent Effect": 2.02},
      {"smiles": "Cn1cc(CN2CCS(=O)(=O)C(C)(C)C2)cn1", "Percent Effect": 5.13},
      {"smiles": "CN1N=C(C(=O)NCCc2ccc(OC3CCCC3)cc2)CCC1=O", "Percent Effect": -0.783},
      {"smiles": "COc1cc(Br)c(S(=O)(=O)NC(=O)C(C)OC)cc1OC", "note": "(stereo not given)", "Percent Effect": -6.43},
      {"smiles": "O=C(c1ccccc1F)N1CCCC1Cn1c(=O)oc2ccccc21", "note": "(stereo not given)", "Percent Effect": 10.9},
      {"smiles": "CCc1nn(C)c(Cl)c1CN1CCCC2(C1)CN(C)C(=O)O2", "note": "(stereo not given)", "Percent Effect": 5.15},
      {"smiles": "CNC(=O)c1cn2cc(-c3cccc(Cl)c3)n(CC3CC3)c(=O)c2n1", "Percent Effect": -3.37},
      {"smiles": "COCCn1ccnc1C1CCN(C(=O)CSc2nnc(C)o2)CC1", "Percent Effect": -0.22},
      {"smiles": "C=C(C)CN(CC)C(=O)Nc1ccccc1CN(C)C(C)=O", "Percent Effect": -1.91},
      {"smiles": "Cc1ccc(N2CCCC(Nc3nn4cc(C)nc4s3)C2)nn1", "note": "(stereo not given)", "Percent Effect": 8.12},
      {"smiles": "NCc1ccnc(Oc2ccc(F)cc2)c1", "Percent Effect": 14.1},
      {"smiles": "O=C(CCn1cccn1)NCCOc1cccc(Cl)c1", "Percent Effect": -3.1},
      {"smiles": "Cc1ccsc1C(=O)NCc1ccnc(C2CCCOC2)n1", "note": "(stereo not given)", "Percent Effect": 11.8},
      {"smiles": "Cc1ccc(CNC(=O)c2ccc(=O)n(C)n2)c(OC2CCCC2)c1", "Percent Effect": 12.3},
      {"smiles": "CC(C)N1CCC(CC(=O)NCc2cc(O)ncn2)CC1", "Percent Effect": -3.46},
      {"smiles": "CCc1cnc(N2CCCC(CCC(N)=O)C2)nc1", "note": "(stereo not given)", "Percent Effect": -6.19},
      {"smiles": "CCc1n[nH]c(C(=O)N2CCC3(CCCN(CCOC)C3=O)C2)c1C", "note": "(stereo not given)", "Percent Effect": 6.73},
      {"smiles": "COc1cccc(CN(C)Cc2nc3cc(C)ccc3[nH]2)c1O", "Percent Effect": 5.48},
      {"smiles": "Cc1cccc(C)c1Nc1noc2c1CN(C(=O)c1ccn(C)n1)CC2", "Percent Effect": 15.9},
      {"smiles": "CCn1cnnc1CNC(=O)N1CCOC(c2ccc(Cl)cc2)C1", "note": "(stereo not given)", "Percent Effect": -4.37},
      {"smiles": "CC(C)c1nc(CN(C)S(=O)(=O)c2cccs2)cs1", "Percent Effect": 4.38},
      {"smiles": "Cc1ccccc1Cc1nc(CSc2nnc(N)n2C)no1", "Percent Effect": 2.88},
      {"smiles": "COc1ccc2c(c1OC)Cc1c-2nc(N)c(C#N)c1C1CCOC1", "note": "(stereo not given)", "Percent Effect": 24.3},
      {"smiles": "CN(C)CCC1CCN(c2cc(N3CCCC3CO)ncn2)CC1", "note": "(stereo not given)", "Percent Effect": -6.25},
      {"smiles": "O=C1OCCN1Cc1nc(C2(c3ccc(F)cc3)CCOC2)no1", "note": "(stereo not given)", "Percent Effect": 8.23},
      {"smiles": "Cc1csc(CCNC(=O)N2CCC(C(N)=O)CC2)n1", "Percent Effect": -10.8}
    ]}
  ]
}
